Source: PubChem BioAssay (NCATS)
Where “and” joins values, the source holds several entries; their conditions need not be identical. Identical values can stand only once. Results filed as inconclusive are left out. The source holds several records for some structures; these can differ, active in one and inactive in another. Unmarked numbers belong to inactive results. Calls of active or inactive are those of the source. Calls follow the shape of the dose curve; as a rule, active = well fitted activation curve with a large enough effect; inconclusive = small, poorly fitted or top-dose-only effect; inactive = no such curve, though single readings can be large or run the other way.
Potency is read from the fitted curve at half-maximal effect.

Each compound was assayed against Cellular tumor antigen p53 (Homo sapiens) (UniProt P04637) (assay: Primary qHTS for small molecule compounds that upregulate eGFP-tagged delta133p53alpha (in N-terminal) cells. (AID 2060322; also: nearly all actives have a fitted effect of over 75% in size;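 as to activation: cells pre-induced with doxycycline then dosed without doxycycline; series mostly up to about 56 µM; 0% = DMSO vehicle and 100% = reference activator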)). Details: NCI-H358 eGFP-delta133p53alpha fluorescence, 24 h; activation: stronger effect = higher value.
Cellular tumor antigen p53 (Homo sapiens), sequence (P04637 whole entry, looked up): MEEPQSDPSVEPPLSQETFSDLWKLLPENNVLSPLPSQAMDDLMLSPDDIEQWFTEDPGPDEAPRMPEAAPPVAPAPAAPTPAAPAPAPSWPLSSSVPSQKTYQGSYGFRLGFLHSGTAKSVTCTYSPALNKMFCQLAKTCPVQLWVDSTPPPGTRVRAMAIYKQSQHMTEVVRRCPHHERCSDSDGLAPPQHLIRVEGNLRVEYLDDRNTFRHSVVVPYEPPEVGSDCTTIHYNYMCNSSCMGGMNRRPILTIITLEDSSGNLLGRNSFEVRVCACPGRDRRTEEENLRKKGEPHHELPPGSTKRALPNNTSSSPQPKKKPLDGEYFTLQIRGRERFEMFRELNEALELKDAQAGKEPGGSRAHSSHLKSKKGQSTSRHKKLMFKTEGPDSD
Text: Assay Development and Screening Technology
National Center for Advancing Translational Sciences (NCATS),
National Institute of Health (NIH), Rockville, Maryland
Cellular senescence (CS) is one of the hallmarks of aging and age-related diseases. Senescent cells are characterized by an irreversible growth arrest, an increase in senescence-associated beta-galactosidase (SA-beta-gal) activity and p16INK4a expression, an activation of the DNA damage response pathways, and the emergence of a senescence-associated secretory phenotype (SASP).
Delta133p53alpha, a human/primate-specific p53 protein isoform, delays or inhibits the induction of CS and SASP in various types of human cells, including progeria-derived fibroblasts, primary normal astrocytes, and CD8+ T lymphocytes. Induction of delta133p53alpha with small molecule compounds may provide therapeutic opportunities for inhibition of senescence/SASP-associated pathologies in progeria syndromes, astrocyte-mediated neuroprotection in neurodegenerative diseases, and possibly prevention and treatment of a wider range of senescence- and aging-associated diseases.
Here we report the development and validation of a cell-based quantitative high throughput screening (qHTS) assay in 1,536-well format. This qHTS assay uses the NCI-H358 cell line with doxycycline-inducible expression of enhanced green fluorescent protein (eGFP)-tagged delta133p53alpha, which allows efficient and highly quantitative measurement of the protein levels.
PROTOCOL TABLE (as described by Inglese J, Shamu CE and Guy RK. 2007)
SEQUENCE No. (e.g., 1, 2, 3, etc.); […] (e.g., Cells, Incubation, Reagent, etc.); VALUE; DESCRIPTION.
1; Cells; 4uL; 800 doxycycline treated cells / well in doxycycline-free media, 1536-well black, clear-bottom low base Aurora microplates.
2; Compounds; 23 nL; Kalypsis pin tool (Wako) equipped with 1536-well pin heads, 5-azacytidine positive control.
3; Incubation; 24 hr; 37C, 5% CO2; 95% relative humidity.
4; Aspiration; 1x; BioTek EL406 washer dispenser (Agilent).
5; Fixing; 3.5% paraformaldehyde, BioTek EL406 washer dispenser (Agilent).
6; Washing; 1x PBS; BioTek EL406 washer dispenser (Agilent).
7; Nuclei staining; 1:1000 dilution of Hoechst 33342 (Thermofisher), BioTek EL406 washer dispenser (Agilent).
8; Incubation; 20 min; in the dark at room temperature.
9; Washing; 2x, 1x PBS (ThermoFisher), BioTek EL406 washer dispenser (Agilent).
10; Reagent; 10 uL; 1x PBS per well, sealed with clear adhesive tape.
NOTES (numbers refer to sequence numbers above).
1. NCI-H358 cells expressing eGFP-tagged delta133p53alpha were grown in T75 culture flasks and treated with doxycycline for 24h, at 10 ng/ml for eGFP-D133p53a cells (N-terminal cell) and 100 ng/ml for D133p53a-eGFP cells (C-terminal cells). Cells were trypsinized, counted using a Counted 3 Automated Cell Counter (Thermo Fisher), and diluted to a concentration of 200,000 cells/ml. A Multidrop Combi Reagent Dispenser (ThermoFisher) was used to dispense 800 cells/well in […] of doxycycline-free media, into 1536-well black/clear bottom low base plates (AuroraMicroplates).
2. After plating cells, 23 nl of compound library, DMSO vehicle control or positive control (5-azacytidine) were transferred by Pin Tool (Wako). The plate map layout was the same for each plate: (column 1) non-doxycycline treated cells + DMSO vehicle control; (column 2) doxycycline treated cells + DMSO vehicle control baseline; (column 3) doxycycline treated cells + positive control 57.5 uM final concentration 5-azacytidine; (column 4) doxycycline treated cells + serial dilution of 5-azacytidine, 16-point 1:2 titration spanning 1.8 nM to […] final concentration; (columns 5-48) doxycycline treated cells + titration of library compounds.
3. Cells were incubated at 37 °C, 5 % CO2, 95% RH with breathable metal lid for 24h.
4-10. […] After two washes, 10 ul of 1X PBS (Thermo Fisher) was dispensed to each well. Clear adhesive plate seals (VWR) were applied and plates stored at 4 °C.
11. […]
`C[C@H](N)CN1CCc2ccc(Br)cc21` was tested, and the activation was 5.22%.
With `COC(=O)N1CCN(C(=O)Cc2ccc(Cl)c(Cl)c2)[C@@H](CN2CCCC2)C1` the activation was 1.91%.
In the case of `N#C[C@@H](O[C@@H]1O[C@H](CO[C@@H]2O[C@H](CO)[C@@H](O)[C@H](O)[C@H]2O)[C@@H](O)[C@H](O)[C@H]1O)c1ccccc1`, the activation is reported as -19.6%.
For `O=C(CCCN1CCC2(CC1)C(=O)NCN2c1ccccc1)c1ccc(F)cc1`, the activation was -10.7% and -39.7%.
With `N#C/C(=C/c1ccc(O)c(O)c1)C(N)=S` the activation was -33.2%.
In the case of `ClCc1cccc(Cl)c1`, the activation is reported as 5.02%.
In the case of `C=CC(C)(C)C12C=C(O)C(=O)N3/C(=C\c4cnc[nH]4)C(=O)NC31N(OC)c1ccccc12` (stereo not given), the Potency is reported as 4.65 µM (active).
With `CCN1CCN(C(=O)Cc2ccc(Nc3ncc(F)c(Nc4ccc(C(=O)Nc5ccccc5Cl)cc4)n3)cc2)CC1` the Potency was 4.78 µM (active) and the activation was 33.8%.
For `Oc1ccc2c3c1O[C@H]1c4[nH]c5c(c4C[C@@]4(O)[C@@H](C2)N(CC2CC2)CC[C@]314)C[C@@]1(O)[C@H]2Cc3ccc(O)c4c3[C@@]1(CCN2CC1CC1)[C@H]5O4`, the activation was 26.8% and -10.8%.
`C/C=C(\C)C(=O)O[C@H]1[C@H](OC(C)=O)[C@]2(CO)[C@H](O)[C@H](O)[C@]3(C)C(=CCC4[C@@]5(C)CC[C@H](O[C@@H]6O[C@H](C(=O)O)[C@@H](O)[C@H](O[C@@H]7OC[C@H](O)[C@H](O[C@@H]8OC[C@H](O)[C@H](O)[C@H]8O)[C@H]7O)[C@H]6O[C@@H]6O[C@H](CO)[C@@H](O)[C@H](O)[C@H]6O)C(C)(C)C5CC[C@]43C)[C@@H]2CC1(C)C` (stereo not given in full) showed an activation of -3.05%.
Compound `CC[C@H]1CN2CC[C@H]1C[C@@H]2[C@@H](O)c1ccnc2ccc(OC)cc12` has an activation of 17.9%.
Work on `Cc1ccc(-c2nc3ccc(C)cn3c2CC(=O)N(C)C)cc1` yielded an activation of -32.2%.
For `CN1CCC[C@@H]1Cc1c[nH]c2ccc(Nc3ncccc3[N+](=O)[O-])cc12`, the activation was -40.7% and 3.34%.
Compound `Cn1ncnc1COc1nn2c(-c3c(F)cccc3F)nnc2cc1C1CCC1` has an activation of -7.16%.
For `CCc1c(C(=O)C(N)=O)c2c(OCC(=O)O)cccc2n1Cc1ccccc1`, the activation was -24.6% and -2.39%.
`CCN1C[C@@]2(COC)C3[C@@H](OC)C4[C@@H]1C3([C@@H]1C[C@]3(O)[C@H](OC(=O)c5ccccc5)[C@@H]1[C@]4(OC(C)=O)[C@@H](O)[C@@H]3OC)[C@H](OC)C[C@H]2O` showed an activation of -12.5%.
Work on `Cc1ccc(N=CN(C)C=Nc2ccc(C)cc2C)c(C)c1` yielded an activation of 13%.
For `C[N+]1(C)C2CCC1CC(OC(=O)C(CO)c1ccccc1)C2` (stereo not given), the activation was -2.46% and -16.7%.
`COc1ccsc1CNCC[C@@]1(c2ccccn2)CCOC2(CCCC2)C1` gave an activation of -0.333%.
For `CO/C1=C\C(C)=C\[C@@H](C)[C@@H](O)[C@@H](C)C/C(C)=C/C=C/[C@H](OC)[C@@H]([C@@H](C)[C@@H](O)[C@H](C)[C@@]2(O)C[C@@H](O)[C@H](C)[C@@H](C(C)C)O2)OC1=O`, the activation was 13%.
With `CO[C@H]1CCC(O[C@H]2C[C@H]([C@]3(C)CC[C@]4(C[C@H](O)[C@@H](C)[C@@H]([C@@H](C)C=C(C)C(=O)[C@H](C)C[C@H](C)C(=O)O)O4)O3)O[C@]3(O[C@@H]([C@H]4O[C@@](O)(CO)[C@H](C)C[C@H]4C)C[C@H]3C)[C@H]2C)O[C@H]1C` (stereo not given in full) the activation was 20.4%.
`CCNc1nc(Cl)nc(NCC)n1` was tested, and the activation was 8.37%.
With `C=CCN1CC[C@]23CCCC[C@H]2[C@H]1Cc1ccc(O)cc13` the activation was -6.69%.
`CC[C@@H](C)[C@H]1C(=O)O[C@H](C(C)C)C(=O)N(C)[C@@H](C(C)C)C(=O)O[C@H](C(C)C)C(=O)N(C)[C@@H](C(C)C)C(=O)O[C@H](C(C)C)C(=O)N1C` was tested, and the activation was -17.6%.
With `CC(=O)N1N=C(c2ccc(N)cc2)c2cc3c(cc2C[C@H]1C)OCO3` the activation was -0.955%.
In the case of `C=C(C)C(=O)O[C@H]1[C@@H]2[C@H](C)C(=O)O[C@@H]2C[C@@H](C)[C@@H]2C=CC(=O)[C@]21C`, the Potency is reported as 13.2 µM (active).
`CC(C)NCC(O)c1ccccc1Cl` (stereo not given) showed an activation of 21.8%.
In the case of `Cc1o[nH]c(=O)c1CC(N)C(=O)O` (stereo not given), the activation is reported as 16.8%.
In the case of `CC1=NN=C(c2ccc(N)cc2)c2cc3c(cc2C1)OCO3`, the activation is reported as 6.58% and the Potency is reported as 9.68 µM (active).
With `CCCCCn1cc(C(=O)Oc2cccc3cccnc23)c2ccccc21` the activation was -4.77%.
With `CC1OC(C)OC(C)O1` (stereo not given) the activation was 6.21%.
For `Cc1[nH]nc2ccc(-c3cncc(OC[C@@H](N)Cc4c[nH]c5ccccc45)c3)cc12`, the activation was 8.93% and the Potency was 8.63 µM (active).
Compound `CCC(=O)O[C@H]1CC[C@H]2[C@@H]3CCC4=CC(=O)CC[C@]4(C)[C@H]3CC[C@]12C` has an activation of -0.565%.
For `CC(=O)N(C)c1cccc(-c2ccnc3c(C(=O)c4cccs4)cnn23)c1`, the activation was -3.13% and 5.73%.
`COc1ccc(C(c2ccc(OC)cc2)C(Cl)(Cl)Cl)cc1` gave an activation of -10.7%.
`O=c1[nH]c2ccccc2n1C1CCN(CCCC(c2ccc(F)cc2)c2ccc(F)cc2)CC1` was tested, and the Potency was 26.9 µM (active) and the activation was -35.4%.
